Tau fibril FP: tau fibrillization inhibition (FP); K18 P301L tau heparin fibrillization, Alexa594 FP, 6 h; Potency, µM (highest dose often 57.7 µM), inactives show at the highest dose activity, negative = inhibition, actives largely listed as inhibitors; 280,000 tested, 0.39% active; AID 1468; further: potency means the concentration at half of the fitted maximal effect; nearly all actives have a fitted effect of over 55% in size
Target sequence (P10636 561-689 P618L limits assumed): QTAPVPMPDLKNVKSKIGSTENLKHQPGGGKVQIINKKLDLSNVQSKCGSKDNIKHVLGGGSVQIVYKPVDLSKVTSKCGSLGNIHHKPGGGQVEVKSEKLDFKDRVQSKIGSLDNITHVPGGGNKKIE
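Human K18 P301L fragment (15 uM unlabeled plus 0.24 uM Alexa 594-labeled) in 100 mM sodium acetate pH 7 with compound, aggregation induced by 20 uM heparin for 6 hr at 37 C. ThT (30 uM) added for 1 hr, then Alexa 594 FP read.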
Sfp PPTase inh: inhibitors of Bacillus subtilis Sfp phosphopantetheinyl transferase; Q9F4F7; Biochemical Sfp PPTase activity, qHTS; Potency, µM, inactives show largest response in the series, negative = inhibition, actives largely listed as inhibitors; 310,000 tested, 3.5% active; AID 1490;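 further: the enzyme is Sfp with the accession as filed and its product quenches rhodamine fluorescence; potency means the concentration at half of the fitted maximal effect; 0% = enzyme reaction without inhibitor and -100% = no enzyme wells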
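Reaction rates are the 30-min fluorescence difference (ex 525, em 598 nm) in wells containing 15 nM Sfp, 5 uM rhodamine-CoA and 12.5 uM BHQ-2-YbbR at pH 7.6 with 10 mM MgCl2.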
Coupling enz: coupling enzyme interference in Giardia aldolase counter-screen; coupling enzyme system counterscreen, AmpLite Red fluorescence; activity change, negative = inhibition, % at 58.2 µM, hits read low; 290,000 tested, 0.67% active; AID 2472; in the data active means activity change below about -30%
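Counterscreen of the coupled detection system alone, without aldolase: glyceraldehyde-3-phosphate coupling enzymes plus AmpLite Red readout. Compounds at 57.5 uM final, 10 min RT preincubation, 20 min RT reaction, fluorescence 525/598 nm.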
Tau fibril ThT: tau fibrillization inhibition (ThT binding). recombinant tau K18 P301L, heparin-induced fibrillization, ThT fluorescence. Potency, µM (highest dose often 57.4 µM), inactives show top-dose activity, negative = inhibition, usual class: inhibitors. 270,000 tested, 2.1% active; further: potency means the concentration at half of the fitted maximal effect; nearly all actives have a fitted effect of over 55% in size
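Using a mix of unlabeled (15 uM) and Alexa 594-labeled (0.24 uM) tau K18 P301L, heparin-triggered fibrillization over 6 hr at 37 C was scored by ThT fluorescence.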
Tau fluor cs: counter-screen for tau fibril formation inhibitors. tau K18 P301L (four-repeat tau fragment) Alexa594 fluorescence, heparin fibrillization. Potency, µM (highest dose often 57.7 µM), for the others: at the highest dose activity change, negative = decrease. 280,000 tested, 0.93% active. AID 1463; further: potency means the concentration at half of the fitted maximal effect; nearly all actives have a fitted effect of over 55% in size
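Human K18 P301L tau (15 uM unlabeled plus 0.24 uM Alexa 594-labeled, final) in 100 mM sodium acetate pH 7 was mixed with compound and 20 uM heparin and incubated 6 hr at 37 C.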
* hit, by the source's call; [ ] = another dose, or the depositor's remark. Hits are enriched below; roughly 5.2% of the tested compounds scored in any of these assays. Unless noted, the call rests on the fitted dose curve; in most records, active means well fitted curve in the direction sought with a large enough effect; inconclusive means small, poorly fitted or top-dose-only effect, or another doubt; inactive means no such curve, though single readings can be large; an effect the other way counts as inactive or inconclusive. Unless noted, on the % scale 0 is the no-effect control and ±100 the full control effect.

Screening Cc1ccc(CNc2ccc(N3CCOCC3)cc2)s1 returned Tau fibril FP 8%, Sfp PPTase inh -12%, Coupling enz 0, Tau fibril ThT inconclusive and Tau fluor cs -25%.
`N=C1/C(=C\c2ccc(SCc3ccccc3)o2)C(=O)N=C2SC(CC(=O)N3CCOCC3)=NN12` gave Tau fibril FP 7%, Sfp PPTase inh -21%, Coupling enz 10, Tau fibril ThT 14µM* and Tau fluor cs -11%.
For COC(=O)Nc1ccc(S(=O)(=O)N2CCCCCC2)cc1 the results were Tau fibril FP 9%, Sfp PPTase inh 9%, Coupling enz 1, Tau fibril ThT 4% and Tau fluor cs 2%.
O=C(NCc1ccco1)c1cnccn1 was read as Tau fibril FP -6%, Sfp PPTase inh 40µM*, Coupling enz 3, Tau fibril ThT -3% and Tau fluor cs 6%.
`Cc1ccc(NC(=O)N2CCN(c3nnc(C)c4c(C)n(-c5ccc(Cl)cc5)nc34)CC2)c(C)c1` gave Tau fibril FP -1%, Tau fibril ThT 4% and Tau fluor cs 1%.
For Cc1cccc(N2C(=O)/C(=C/c3cccnc3)SC2=S)c1 the results were Tau fibril FP 8%, Sfp PPTase inh 14%, Coupling enz 3, Tau fibril ThT inconclusive and Tau fluor cs -6%.
O=C1CC(Nc2ccc(N3CCOCC3)cc2)C(=O)N1c1cccc(C(F)(F)F)c1 (stereo unspecified) was read as Tau fibril FP 0%, Sfp PPTase inh inconclusive, Coupling enz -36*, Tau fibril ThT 16µM* and Tau fluor cs -26%.
`S=C1SCN(Cc2cccnc2)CN1Cc1cccnc1` gave Tau fibril FP -4%, Sfp PPTase inh 14µM*, Coupling enz 4, Tau fibril ThT -4% and Tau fluor cs 2%.
`COc1ccc2c(c1)CC(C(=O)N1CCC(C(N)=O)CC1)CO2` (stereo unspecified) gave Tau fibril FP 7%, Tau fibril ThT 5% and Tau fluor cs 8%.
`Cc1cccc(Cc2c(C)nc3nc(SCC(=O)NCc4ccco4)nn3c2C)c1` gave Tau fibril FP -5%, Sfp PPTase inh 45µM*, Coupling enz -2, Tau fibril ThT -16% and Tau fluor cs -4%.
Screening COc1ccc(NC(=O)c2cc(S(=O)(=O)Nc3ccc(OC)cc3)cs2)cc1 returned Tau fibril FP inconclusive, Sfp PPTase inh 3%, Coupling enz 4, Tau fibril ThT -16% and Tau fluor cs 13µM*[quencher].
`COc1ccccc1CNC(=O)CN1C(=O)CSc2ccc(S(=O)(=O)N(C)C)cc21` gave Tau fibril FP -7%, Tau fibril ThT 3% and Tau fluor cs -3%.
CC1=NN(c2ccc(Cl)c(C(=O)O)c2)C(=O)/C1=C\c1ccc(-c2ccc(C(=O)O)cc2)o1 was read as Tau fibril FP 1%, Sfp PPTase inh -11%, Coupling enz -18, Tau fibril ThT inconclusive and Tau fluor cs -10%.
For CCOC(=O)c1sc(=S)n(CC)c1NC(=O)c1ccccc1C the results were Tau fibril FP -14%, Sfp PPTase inh 6%, Coupling enz 6, Tau fibril ThT -4% and Tau fluor cs -15%.
`CCOc1ccccc1C(=O)N1CCC(c2nc3ccccc3o2)CC1` gave Tau fibril FP -4%, Tau fibril ThT -3% and Tau fluor cs -4%.
`CCCC/C=C/[C@H](C)[C@@](C)(COC(=O)c1ccc(Br)cc1)Cc1ccccc1` gave Sfp PPTase inh -3% and Coupling enz 0.
Screening COc1ccc(-c2[nH]c3ccccc3c2SCCNC(=O)c2cc3ccccc3oc2=O)cc1 returned Tau fibril FP 14%, Sfp PPTase inh 9%, Coupling enz -1, Tau fibril ThT inconclusive and Tau fluor cs 11µM*[quencher].
`Cc1ccc2nc(NCCN)c3ncc(C)n3c2c1` gave Sfp PPTase inh -1% and Coupling enz -6.
O=C(NCc1ccco1)c1nn2c(C(F)(F)F)cc(-c3cccs3)nc2c1Br was read as Tau fibril FP inconclusive, Sfp PPTase inh 20µM*, Coupling enz 6, Tau fibril ThT 14µM* and Tau fluor cs -29%.
Screening Clc1ccc(OCCCc2nc(-c3cccnc3)no2)c(Cl)c1 returned Tau fibril FP -8%, Sfp PPTase inh 32µM*, Coupling enz -2, Tau fibril ThT -8% and Tau fluor cs -15%.
For N#C/C(=C\Nc1ccc2cn[nH]c2c1)c1nc(-c2ccc(Cl)cc2)cs1 the results were Tau fibril FP -17%, Sfp PPTase inh 56µM*, Coupling enz -35*, Tau fibril ThT inconclusive and Tau fluor cs inconclusive.
For CN1CC(C(=O)O)Cc2c1ccc1ccccc21 (stereo unspecified) the results were Tau fibril FP inconclusive, Sfp PPTase inh inconclusive, Coupling enz -46*, Tau fibril ThT inconclusive and Tau fluor cs inconclusive.
`Clc1cccc(CSc2ccc(-c3cccnc3)nn2)c1` gave Tau fibril FP 9%, Sfp PPTase inh 6%, Coupling enz 0, Tau fibril ThT inconclusive and Tau fluor cs -15%.
For CCn1c2ccccc2c2n[nH]c(=S)nc21 the results were Sfp PPTase inh 50µM* and Coupling enz 1.
Cc1ccc(C(=O)Oc2ccccc2N2C(=O)C3CCC(C)CC3C2=O)cc1 (stereo unspecified) was read as Tau fibril FP 14%, Sfp PPTase inh 2%, Coupling enz -1, Tau fibril ThT -17% and Tau fluor cs -9%.
For O=c1[nH][nH]c(=S)n1C1CCCCC1 the results were Tau fibril FP inconclusive, Sfp PPTase inh 2.8µM*, Coupling enz -39*, Tau fibril ThT 32µM* and Tau fluor cs -26%.
For CCCCNC(=O)C(CC)Sc1nnc(-c2cccc(F)c2)c(-c2cccc(F)c2)n1 (stereo unspecified) the results were Tau fibril FP -3%, Tau fibril ThT -8% and Tau fluor cs -15%.
For Cc1ccc(N2NC(=O)/C(=C\c3cc4c(cc3[N+](=O)[O-])OCO4)C2=O)cc1C the results were Tau fibril FP inconclusive, Sfp PPTase inh -17%, Coupling enz 2, Tau fibril ThT 14µM* and Tau fluor cs inconclusive.
COCCNc1cc(-c2ccccc2C)ncn1 was read as Sfp PPTase inh -20% and Coupling enz 2.
`Cc1cc(C)cc(OCC(=O)NCC2(N(C)C)CCCCC2)c1` gave Tau fibril FP 5%, Tau fibril ThT 6% and Tau fluor cs 4%.
Screening CCC(Sc1ncccc1C(=O)O)C(=O)N1CCCC1 (stereo unspecified) returned Tau fibril FP inconclusive, Sfp PPTase inh 11µM*, Coupling enz -8, Tau fibril ThT -11% and Tau fluor cs -8%.
For O=C1OC(c2ccc(F)cc2)=C/C1=C\c1ccc([N+](=O)[O-])o1 the results were Tau fibril FP inconclusive, Sfp PPTase inh inconclusive, Coupling enz 0, Tau fibril ThT 16µM* and Tau fluor cs inconclusive.

Source: PubChem (National Center for Advancing Translational Sciences (NCATS))
